# Data taken from the supplement of paper PMC8975748.
# Counter-ions that a name gives are not always drawn.
# Test system: Saccharomyces cerevisiae BY4741 SeMeCo community
# Experiment: z-score of prototroph abundance vs DMSO median; higher = larger share of this subpopulation than in DMSO controls
# Settings: 10 µM; 24 h; SM minimal medium; subpopulation (auxotrophy): Prototroph
# Description: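 Fluorescent four-plasmid SeMeCo (self-establishing metabolically cooperating S. cerevisiae BY4741 community; plasmids pH-mRuby2, pL-mWasabi, pU-eCFP, pM-TagRFP657) was grown 24 h in minimal SM medium with each Selleck FDA-approved drug at 10 µM in 384-well plates. Cells were fixed and imaged by high-content confocal microscopy. For each auxotrophic subpopulation (and the prototroph), a z-score gives the deviation from the DMSO vehicle-control population median.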
row,Compound,z-score of prototroph abundance
1,CCC1=C[C@H]2CN3CCc4c([nH]c5ccccc45)[C@](C(=O)OC)(C2)[C@H]13 [Catharanthine],0.37
2,COc1ccc(C(CN(C)C)C2(O)CCCCC2)cc1 (stereo not given) [Venlafaxine HCl],0
3,C[C@@H]1O[C@@H](O[C@H]2C[C@@H](O)[C@]3(CO)[C@H]4[C@H](O)C[C@]5(C)[C@@H](C6=CC(=O)OC6)CC[C@]5(O)[C@@H]4CC[C@]3(O)C2)[C@H](O)[C@H](O)[C@H]1O [Ouabain],0.81
4,CN(C)[C@@H]1C(=O)C(C(N)=O)=C(O)[C@@]2(O)C(=O)C3=C(O)c4c(O)cccc4[C@@](C)(O)[C@H]3[C@H](O)[C@@H]12 [Oxytetracycline Dihydrate],0.77
5,CNC1CC(N)C(O)C(OC2OC(CO)C(O)C3OC4(OC(C(N)CO)C(O)C(O)C4O)OC23)C1O (stereo not given) [Hygromycin B],0.64
6,CC[C@@]1(O)C(=O)OCc2c1cc1n(c2=O)Cc2cc3ccccc3nc2-1 [Camptothecin],0.34
7,CN1C(=O)COc2c(C(=O)NC3CN4CCC3CC4)cc(Cl)cc21 (stereo not given) [Azasetron HCl],0.42
8,CN(C)C(=O)Oc1ccc[n+](C)c1 [Pyridostigmine Bromide],-0.27
9,CN(C)[C@@H]1C(=O)C(C(N)=O)=C(O)[C@@]2(O)C(=O)C3=C(O)c4c(O)cccc4[C@@](C)(O)[C@H]3C[C@@H]12 [Tetracycline HCl],-0.24
10,CC(C)(O)C(Cl)(Cl)Cl [Chlorobutanol],-0.27
11,CN1[C@@H]2C[C@@H](OC(=O)[C@H](CO)c3ccccc3)C[C@H]1[C@@H]1O[C@@H]12 [Scopolamine HBr],0.86
12,C=C(C)[C@H]1Cc2c(ccc3c2O[C@@H]2COc4cc(OC)c(OC)cc4[C@@H]2C3=O)O1 [Rotenone (Barbasco)],-0.73
13,COc1cc2c(cc1OC)C1CC(=O)C(CC(C)C)CN1CC2 (stereo not given) [Tetrabenazine (Xenazine)],0.02
14,C[C@H]1O[C@H](O[C@H]2[C@H](O)[C@@H](O)[C@@H](O)[C@H](O)[C@@H]2O)[C@@H](N)C[C@@H]1NC(=N)C(=O)O [Kasugamycin hydrochloride],0.23
15,CN1[C@@H]2CC[C@H]1C[C@@H](OC(=O)C(CO)c1ccccc1)C2 (stereo not given in full) [Atropine sulfate monohydrate],0.64
16,CC[C@@H](C(N)=O)N1CCCC1=O [Levetiracetam],0.59
17,CCN(C)C(=O)Oc1cccc([C@H](C)N(C)C)c1 [Rivastigmine Tartrate],0.28
18,CN(C)[C@@H]1C(=O)C(C(N)=O)=C(O)[C@@]2(O)C(=O)C3=C(O)c4c(O)cccc4[C@@](C)(O)[C@H]3[C@H](O)[C@@H]12 [Oxytetracycline (Terramycin)],-0.34
19,Nc1ccncc1 [4-Aminopyridine],-0.05
20,CCOC(=O)Nc1ccc(NCc2ccc(F)cc2)cc1N [Retigabine],0.21

row,Compound,z-score of prototroph abundance
1,CCN(CC)CCOC(=O)C(O)(c1ccccc1)c1ccccc1 [Benactyzine hydrochloride],-0.56
2,CN1[C@@H]2C[C@@H](OC(=O)[C@H](CO)c3ccccc3)C[C@H]1[C@@H]1O[C@@H]12 [Scopolamine HBr trihydrate],0.7
3,C[C@@H]1CC[C@H]2[C@@H](C)C(=O)O[C@@H]3O[C@@]4(C)CC[C@@H]1[C@]32OO4 [Artemisinin],1.7
4,N#Cc1nn(-c2c(Cl)cc(C(F)(F)F)cc2Cl)c(N)c1[S+]([O-])C(F)(F)F (stereo not given) [Fipronil],0.88
5,O=C(O[C@H]1C[N+]2(CCCOc3ccccc3)CCC1CC2)C(O)(c1cccs1)c1cccs1 [Aclidinium Bromide],-0.31
6,C[CH2][Hg][S]c1ccccc1C(=O)[O-].[Na+] [Thimerosal],-17.3
7,C#C[C@]1(O)C=C[C@H]2[C@@H]3CCC4=CC(=O)CC[C@@H]4[C@H]3CC[C@@]21CC [Gestodene],0.59
8,Nc1nc(N)nc(NC2CC2)n1 [Cyromazine],-1.21
9,C[N+](C)(C)CCCCCCCCCC[N+](C)(C)C [Decamethonium Bromide],0.58
10,C=CC[C@]1(O)CC[C@H]2[C@@H]3CCC4=CC(=O)CCC4=C3C=C[C@@]21C [Altrenogest],0.56
11,CCCCCCCCCCCCCCCC[n+]1ccccc1 [Cetylpyridinium Chloride],-12.7
12,CCN(C)C(=O)Oc1cccc([C@H](C)N(C)C)c1 [Rivastigmine],-0.39
13,CN[C@@H]1[C@@H](O)[C@@H](O[C@@H]2[C@@H](O)[C@H](O[C@H]3O[C@H]([C@@H](C)O)[C@@H](O)[C@H](O)[C@H]3N)[C@@H](N)C[C@H]2N)OC[C@]1(C)O [Geneticin (G418 Sulfate)],0.1
14,C[N+]12CCC(CC1)C(OC(=O)C(O)(c1ccccc1)c1ccccc1)C2 (stereo not given) [Clidinium Bromide],0.13
15,Oc1cccc2cccnc12 [8-Hydroxyquinoline],0.32
16,CN1[C@@H]2CC[C@H]1C[C@@H](OC(=O)[C@H](CO)c1ccccc1)C2 [Hyoscyamine],0.38
17,CC1(C)SC2C(N)C(=O)N2C1C(=O)O (stereo not given) [6-Aminopenicillanic acid],0.04
18,CC(=O)OCC1=C(C(=O)O)N2C(=O)C(N)C2SC1 (stereo not given) [7-Aminocephalosporanic acid],0.2
19,CC[N+](C)(CC)CCOC(=O)C(O)(c1ccccc1)c1ccccc1 [Methylbenactyzine Bromide],1.09
20,O=[N+]([O-])C(Br)(CO)CO [Bronopol],-0.24
